Reference: PubChem BioAssay AID1159580 (chemical genetic matrix, 2015)
Values joined by “and” are separate entries in the source; they are usually repeats but may differ in a detail not shown here. Equal entries are not always repeated. Out of some 5,500 compounds screened, about 2,000 (36%) were called active. Inconclusive results (about 18%) are left out. Cut-off read from the data, not from the text of the source: active = normalized growth mostly below about 0.91 (no sharp cut-off); inconclusive = no clear call, values can overlap the other calls; inactive = mostly above about 0.92. The list shows a part of the results.

Experiment: chemical genetic growth profiling, strain panel (AID 1159580);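 note: tested at 20 µM; growth read once vehicle control cultures reached saturation at 30 °C; 1 = growth at the plate median or of vehicle wells; lower values mean less growth of the strain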
Settings: S. cerevisiae deletion strains, growth OD

Measured: normalized growth

N=C(N)N
inactive: locus YAL013W, strain DEP1, active compounds read low 1.01 | locus YAL021C, strain ccr4, active compounds read low 0.995 | locus YAL026C, strain drs2, active compounds read low 0.994 | locus YAL030W, strain snc1, active compounds read low 0.993 | locus YBL061C, strain skt5, active compounds read low 0.992 | locus YBR009C, strain hhf1, active compounds read low 1.01 | locus YBR021W, strain FUR4, active compounds read low 1.03 | locus YBR023C, strain chs3, active compounds read low 1.01 | locus YBR171W, strain sec66, active compounds read low 0.977 | locus YBR229C, strain ROT2, active compounds read low 0.999 | locus YBR231C, strain swc5, active compounds read low 0.98 | locus YBR279W, strain paf1, active compounds read low 0.993 | locus YCL011C, strain gbp2, active compounds read low 1.01 | locus YCL016C, strain dcc1, active compounds read low 1.01 | locus YCL029C, strain bik1, active compounds read low 0.963 | locus YCL061C, strain MRC1, active compounds read low 0.996 | locus YCL069W, strain vba3, active compounds read low 0.998 | locus YCR088W, strain abp1, active compounds read low 0.992 | locus YDL005C, strain med2, active compounds read low 0.987 | locus YDL035C, strain GPR1, active compounds read low 1.03 | locus YDL040C, strain nat1, active compounds read low 1 | locus YDL074C, strain BRE1, active compounds read low 1.01 | locus YDL101C, strain DUN1, active compounds read low 0.991 | locus YDL134C, strain PPH21, active compounds read low 1.01 | locus YDL185W, strain tfp1, active compounds read low 0.968 | locus YDL192W, strain arf1, active compounds read low 0.982 | locus YDR001C, strain nth1, active compounds read low 0.994 | locus YDR069C, strain doa4, active compounds read low 0.983 | locus YDR101C, strain arx1, active compounds read low 0.994 | locus YDR137W, strain rgp1, active compounds read low 1 | locus YDR150W, strain NUM1, active compounds read low 0.992 | locus YDR159W, strain sac3, active compounds read low 0.929 | locus YDR162C, strain NBP2, active compounds read low 0.996 | locus YDR195W, strain ref2 0.943 | locus YDR297W, strain sur2, active compounds read low 0.993 | locus YDR318W, strain mcm21, active compounds read low 0.981 | locus YDR334W, strain swr1, active compounds read low 0.992 | locus YDR335W, strain msn5, active compounds read low 1.06 | locus YDR388W, active compounds read low 0.972 | locus YDR392W, strain spt3, active compounds read low 0.875 | locus YDR502C, strain sam2, active compounds read low 0.999 | locus YEL003W, strain gim4, active compounds read low 0.992 | locus YEL037C, strain rad23, active compounds read low 0.998 | locus YEL061C, strain CIN8 (second series), active compounds read low 1 | locus YEL061C, strain CIN8, active compounds read low 0.996 | locus YER015W, strain faa2, active compounds read low 0.999 | locus YER016W, strain bim1, active compounds read low 0.997 | locus YER110C, active compounds read low 0.976 | locus YER111C, strain swi4, active compounds read low 0.998 | locus YER155C, strain BEM2 (second series), active compounds read low 0.976 | locus YER155C, strain BEM2, active compounds read low 1 | locus YER167W, strain BCK2, active compounds read low 1.02 | locus YFR010W, strain ubp6, active compounds read low 0.995 | locus YGL078C, strain dbp3, active compounds read low 1 | locus YGL086W, strain mad1, active compounds read low 1.01 | locus YGL167C, strain pmr1, active compounds read low 1 | locus YGL173C, strain kem1, active compounds read low 0.987 | locus YGL227W, strain vid30, active compounds read low 0.991 | locus YGL240W, strain doc1, active compounds read low 0.999 | locus YGL248W, strain PDE1, active compounds read low 1 | locus YGL253W, strain hxk2, active compounds read low 1 | locus YGR078C, strain PAC10, active compounds read low 0.997 | locus YGR135W, strain pre9, active compounds read low 1 | locus YGR229C, strain SMI1, active compounds read low 1.04 | locus YGR252W, strain gcn5, active compounds read low 1.13 | locus YHR013C, strain ard1, active compounds read low 1.01 | locus YHR027C, strain rpn1, active compounds read low 1.01 | locus YHR030C, strain SLT2, active compounds read low 1 and 1.05 | locus YHR079C, strain IRE1 (second series), active compounds read low 0.977 | locus YHR079C, strain IRE1, active compounds read low 1.03 | locus YHR094C, strain hxt1, active compounds read low 0.974 | locus YHR129C, strain ARP1, active compounds read low 0.992 | locus YHR142W, strain chs7, active compounds read low 1.02 | locus YHR200W, strain rpn10, active compounds read low 0.992 | locus YIL066C, strain RNR3, active compounds read low 0.994 | locus YIL073C, strain SPO22, active compounds read low 0.9 | locus YIL125W, strain kgd1, active compounds read low 0.991 | locus YIR030C, strain dcg1, active compounds read low 0.99 | locus YJL092W, strain hpr5, active compounds read low 0.999 | locus YJL095W, strain BCK1 (second series), active compounds read low 0.998 | locus YJL095W, strain BCK1, active compounds read low 0.993 and 1.05 | locus YJL115W, strain asf1, active compounds read low 0.99 | locus YJL129C, strain trk1, active compounds read low 0.985 | locus YJL134W, strain LCB3, active compounds read low 0.997 | locus YJL154C, strain vps35, active compounds read low 0.994 | locus YJL164C, strain tpk1, active compounds read low 1.01 | locus YJL166W, strain qcr8, active compounds read low 1.01 | locus YJL168C, strain set2, active compounds read low 0.975 | locus YJL187C, strain SWE1 (second series), active compounds read low 0.946 | locus YJL187C, strain SWE1, active compounds read low 0.993 | locus YJR043C, strain POL32, active compounds read low 0.999 | locus YJR066W, strain TOR1, active compounds read low 0.957
